Measured values: PubChem BioAssay (NCATS)
Records with an inconclusive call do not appear. A number with no mark means an inactive call. Activity calls are given as the source filed them. Calls come from the whole dose curve; as a rule, active = well fitted curve in the direction sought with a large enough effect; inconclusive = small, poorly fitted or top-dose-only effect, or another doubt; inactive = no such curve, though single readings can be large; an effect the other way counts as inactive or inconclusive.

Legend:
[1] = qHTS of pediatric cancer cell lines to identify multiple opportunities for drug repurposing: Primary screen for Rh41 cells (AID 1347108); note: nearly all actives have a fitted effect of over 70% in size
Outline: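 ATP-based luminescence (CellTiter-Glo) quantifies viability after a 48-hour exposure. Compounds are dosed across 8 or 11 final concentrations; DMSO and 2.3 µM bortezomib serve as controls.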

[2] = qHTS of pediatric cancer cell lines to identify multiple opportunities for drug repurposing: Confirmatory screen for NB1643 cells (AID 1347109); note: nearly all actives have a fitted effect of over 45% in size
Outline: (§1)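 Cells (500-1,000/well) rested 5 h, then received compounds for 48 h; metabolically active cells were measured by CellTiter-Glo luminescence. Final concentrations spanned up to 46 µM (MIPE, 11-point) or 0.59 nM-46 µM (NPC, 8-point) in primary screens, 11-point in follow-ups.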

[3] = qHTS of pediatric cancer cell lines to identify multiple opportunities for drug repurposing: Confirmatory screen for A673 cells (AID 1347110);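 note: cells exposed to compound for 48 h before the viability read; nearly all actives have a fitted effect of over 65% in size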
Outline: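 Viability was read as ATP luminescence (CellTiter-Glo) after 48 h of compound exposure at 37 C in A673 cells seeded at 500-1,000/well. Titrations reached 46 uM final, with 11 points in the confirmatory screen. Concentration-response curves were fitted directly.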

[4] = qHTS of pediatric cancer cell lines to identify multiple opportunities for drug repurposing: Confirmatory screen for SK-N-MC cells (AID 1347111);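 note: cells exposed to compound for 48 h before the readout; nearly all actives have a fitted effect of over 70% in size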
Outline: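 Seed 500-1,000 cells/well; rest 5 h at 37 degrees C. Pin-transfer compounds, 11-point titration. Incubate 48 h. Add CellTiter-Glo, 15 min RT, read luminescence.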

[5] = qHTS of pediatric cancer cell lines to identify multiple opportunities for drug repurposing: Confirmatory screen for BT-12 cells (AID 1347112); note: nearly all actives have a fitted effect of over 55% in size
Outline: as §1

[6] = qHTS of pediatric cancer cell lines to identify multiple opportunities for drug repurposing: Confirmatory screen for LAN-5 cells (AID 1347113); note: nearly all actives have a fitted effect of over 65% in size
Outline: as §1

[7] = qHTS of pediatric cancer cell lines to identify multiple opportunities for drug repurposing: Confirmatory screen for DAOY cells (AID 1347114); note: nearly all actives have a fitted effect of over 65% in size
Outline: (§2)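 Viability measured as metabolically active cells via CellTiter-Glo luminescence following 48 hours of compound exposure, 11-point dilutions in confirmatory testing. 500-1,000 cells/well plated 5 hours before dosing; controls were DMSO and 2.3 µM bortezomib.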

[8] = qHTS of pediatric cancer cell lines to identify multiple opportunities for drug repurposing: Confirmatory screen for NB-EBc1 cells (AID 1347115);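 note: cells exposed to compound for 48 h before the viability read; nearly all actives have a fitted effect of over 45% in size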
Outline: as §1

[9] = qHTS of pediatric cancer cell lines to identify multiple opportunities for drug repurposing: Confirmatory screen for SJ-GBM2 cells (AID 1347116); note: nearly all actives have a fitted effect of over 60% in size
Outline: as §2
Potency is the fitted concentration of half-maximal effect.

| SMILES | Potency [1] | Potency [2] | Potency [3] | Potency [4] | Potency [5] | Potency [6] | Potency [7] | Potency [8] | Potency [9] |
| --- | --- | --- | --- | --- | --- | --- | --- | --- | --- |
| CNC(=O)CN1CCC(Oc2cc3c(Nc4cccc(Cl)c4F)ncnc3cc2OC)CC1 | 46.9 nM (active) | 1040 nM (active) | inactive | 1470 nM (active) | inactive | 1170 nM (active) | inactive |  |  |
| Cc1c(CN2CCN(S(C)(=O)=O)CC2)sc2c(N3CCOCC3)nc(-c3cnc(N)nc3)nc12 | 148 nM (active) | 1310 nM (active) | 1850 nM (active) | 827 nM (active) |  | 1310 nM (active) |  |  |  |
| CC[C@H]1CN2CCc3cc(OC)c(OC)cc3[C@H]2C[C@@H]1C[C@@H]1NCCc2cc(OC)c(OC)cc21 | 4690 nM (active) | 1850 nM (active) | 657 nM (active) | 293 nM (active) | 261 nM (active) | 165 nM (active) |  | 657 nM (active) | 522 nM (active) |
| Cc1ccc(-c2ncn(-c3ccc(Nc4nccc(-c5cccc(N6CCOCC6)c5)n4)cc3)n2)cn1 | 132 nM (active) | 107 nM (active) | 170 nM (active) | 120 nM (active) | 214 nM (active) | 95.5 nM (active) |  |  | 240 nM (active) |
| O=C(C=Cc1cccc(S(=O)(=O)Nc2ccccc2)c1)NO | 6790 nM (active) | 1350 nM (active) | 6030 nM (active) | 1510 nM (active) | 38000 nM (active) | 1700 nM (active) | 19100 nM (active) |  | 2140 nM (active) |
| CCS(=O)(=O)c1cccc(-c2cc(C(=O)NC3CCN(C)CC3)c(C)c3[nH]c4ncc(C)cc4c23)c1 | 1320 nM (active) | 414 nM (active) | 928 nM (active) | 117 nM (active) | 4650 nM (active) | 1170 nM (active) | 16500 nM (active) | 16500 nM (active) | 5220 nM (active) |
| Cc1ccc(C(N)=O)cc1Nc1nccc(-c2cn(C(C)C)c3cnccc23)n1 | 18700 nM (active) |  | 9550 nM (active) | 7590 nM (active) | 13500 nM (active) | 8510 nM (active) |  |  | 21400 nM (active) |
| CC(C)(C)OC(=O)Nc1ccc(-c2cc(C(=O)NCCCCCCC(=O)NO)no2)cc1 | 3720 nM (active) | 1170 nM (active) | 2330 nM (active) | 32.9 nM (active) | 18500 nM (active) |  |  |  | 4140 nM (active) |
| CC(=O)Nc1nc(C)c(-c2ccc(Cl)c(S(=O)(=O)NCCO)c2)s1 | 6620 nM (active) | 16500 nM (active) |  | 8270 nM (active) |  | 6570 nM (active) |  |  |  |
| COc1cc(Nc2ncc(F)c(Nc3ccc4c(n3)N(COP(=O)(O)O)C(=O)C(C)(C)O4)n2)cc(OC)c1OC | 3720 nM (active) | 5850 nM (active) | 7370 nM (active) | 11700 nM (active) |  | 10400 nM (active) |  |  |  |
| CC(C)c1cnn2c(NCc3ccccc3)cc(N[C@@H](CO)[C@H](O)CO)nc12 | 743 nM (active) |  | 369 nM (active) | 585 nM (active) | 522 nM (active) | 293 nM (active) |  |  |  |
| Cc1cn(-c2cc(NC(=O)c3ccc(C)c(Nc4nccc(-c5cccnc5)n4)c3)cc(C(F)(F)F)c2)cn1 | inactive | 18500 nM (active) | 20800 nM (active) | inactive | inactive | 18500 nM (active) |  | inactive |  |
| COc1cc2c(Oc3ccc(NC(=O)C4(C(=O)Nc5ccc(F)cc5)CC4)cc3F)ccnc2cc1OCCCN1CCOCC1 | 4690 nM (active) | 5220 nM (active) | 2330 nM (active) | 3690 nM (active) | 13100 nM (active) | 5220 nM (active) |  | 13100 nM (active) | 5220 nM (active) |
| CCn1nnc2c(N3CCOCC3)nc(-c3ccc(NC(=O)Nc4ccc(C(=O)N5CCN(C)CC5)cc4)cc3)nc21 | 93.5 nM (active) | 1850 nM (active) | 585 nM (active) | 657 nM (active) |  | 522 nM (active) |  |  | 737 nM (active) |
| COc1cc(=C2C=c3ccccc3=N2)[nH]c1=Cc1[nH]c(C)cc1C | 5900 nM (active) | 14700 nM (active) | 2190 nM (active) | 11700 nM (active) | 26100 nM (active) | 10400 nM (active) |  |  | 43700 nM (active) |
| CC[C@@]1(O)C(=O)OCc2c1cc1n(c2=O)Cc2cc3cc(O)ccc3nc2-1 | 469 nM (active) | 73.7 nM (active) | 46.5 nM (active) | 13.1 nM (active) | 827 nM (active) | 41.4 nM (active) |  | 16.5 nM (active) |  |
